Source: PubChem BioAssay AID1224921 (Broad Institute, 2016)
Screen size: about 1,400 compounds; about 350 (25%) were called active. Not shown: some 2% with an inconclusive outcome. How the calls were made is not given here. Not all results are given here. Entries with a potency or affinity are not part of this list.

experiment: C. difficile growth inhibition, confirmation, 4-point retest (AID 1224921); conditions: Clostridioides difficile clinical isolate growth, OD600, 24 h, active compounds read low; at 30 µM unless noted;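 further: plate controls were DMSO wells for no effect and levofloxacin 16 µg/mL wells for full effect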

Max activity, inactive:
COc1ccc(S(=O)(=O)Nc2ccc3c(c2)CC(=O)N([C@@H](C)CO)C[C@@H](C)[C@H](CN(C)CC2CCCCC2)O3)cc1 25.5%
COc1ccccc1S(=O)(=O)N[C@@H]1C=C[C@H](CC(=O)N2CCCCC2)O[C@@H]1CO -6.91% [at 0.5 µM]
C[C@H](CO)N1C[C@H](C)[C@@H](CN(C)S(=O)(=O)c2cn(C)cn2)OCCCC[C@H](C)Oc2ccc(NC(=O)Nc3cccc4ccccc34)cc2C1=O 18.8%
C[C@@H]1CN([C@@H](C)CO)C(=O)c2cccc(NC(=O)Nc3ccc(C(F)(F)F)cc3)c2O[C@H]1CN(C)S(=O)(=O)c1ccc(Cl)cc1 49.8%
C[C@@H]1CN([C@H](C)CO)C(=O)c2cccc(NC(=O)Nc3ccc(C(F)(F)F)cc3)c2O[C@H]1CN(C)S(=O)(=O)c1ccc(Cl)cc1 33.1%
C[C@H]1CCCCO[C@H](CN(C)S(=O)(=O)c2cn(C)cn2)[C@@H](C)CN([C@@H](C)CO)C(=O)c2cc(NC(=O)CCCN(C)C)ccc2O1 5.89% [at 8 µM]
CC(C)NC(=O)Nc1ccc2c(c1)CC(=O)N([C@H](C)CO)C[C@@H](C)[C@@H](CN(C)Cc1ccc(-c3ccccc3)cc1)O2 54.7%
C[C@@H]1CN([C@H](C)CO)S(=O)(=O)c2ccc(C3=CCCCC3)cc2O[C@H]1CN(C)Cc1cccnc1 53.5%
CC(C)C#Cc1ccc2c(c1)O[C@@H](CN(C)Cc1ccncc1)[C@@H](C)CN([C@H](C)CO)S2(=O)=O 30.4%
COc1ccc(NC(=O)O[C@H]2[C@H](OC(=O)Nc3ccccc3)[C@H](OC(=O)Nc3ccccc3)[C@@H](OC)O[C@@H]2CO)cc1 32.3%
C[C@H](NC(=O)N(C)C[C@@H]1OCc2ccccc2-c2c(n(C)c3ccccc23)C(=O)N([C@H](C)CO)C[C@H]1C)c1ccccc1 18.8%
CC(=O)N(C)C[C@H]1Oc2ncc(-c3ccc(C(=O)N(C)C)cc3)cc2C(=O)N([C@H](C)CO)C[C@H]1C -8.17%
CO[C@@H]1CN(C)C(=O)c2ccc(NC(=O)Nc3ccc4c(c3)OCO4)cc2OC[C@@H](C)NC[C@@H]1C 10.6%
COCC(=O)Nc1ccc2c(c1)C(=O)N(C)C[C@@H](OC)[C@H](C)CN[C@H](C)CO2 -10.3% [at 1.95 µM]
COc1ccc(CN(C)C[C@H]2OCCCC[C@@H](C)Oc3ccc(NC(=O)Nc4ccc5c(c4)OCO5)cc3C(=O)N([C@@H](C)CO)C[C@@H]2C)cc1 44.6%
C[C@@H]1CN([C@@H](C)CO)C(=O)c2ccccc2-c2ccccc2CO[C@H]1CN(C)S(=O)(=O)c1ccsc1 36%
C[C@@H](C(=O)N(C)C[C@H]1OCc2ccccc2-c2ccccc2C(=O)N([C@@H](C)CO)C[C@@H]1C)c1ccccc1 -9.53% [at 8 µM]
C[C@@H]1CCCCO[C@H](CN(C)S(=O)(=O)c2ccc(Cl)cc2)[C@H](C)CN([C@@H](C)CO)C(=O)c2cc(N(C)C)ccc2O1 25.4%
O=C(N[C@H]1C=C[C@@H](CC(=O)N2CCOCC2)O[C@H]1CO)c1cccc(F)c1 9.04%
C[C@@H]1CN([C@H](C)CO)C(=O)c2cc(C#C[C@@H](C)O)cnc2O[C@@H]1CN(C)Cc1ccc(-c2ccccc2)cc1 -9.01% [at 1.95 µM]
C[C@@H]1CCCCO[C@@H](CN(C)CC2CC2)[C@H](C)CN([C@H](C)CO)C(=O)c2cc(NC(=O)Nc3cccc4ccccc34)ccc2O1 12.9%
COCC(=O)Nc1ccc2c(c1)C(=O)N(C)C[C@@H](OC)[C@H](C)CN(C(=O)CN1CCOCC1)[C@H](C)CO2 -15.1% [at 2.1 µM]
C[C@H]1CN([C@@H](C)CO)C(=O)c2cc(NC(=O)CCC(F)(F)F)ccc2O[C@H]1CN(C)Cc1ccc(-c2ccccc2)cc1 46.6%
CO[C@H]1CN(C)C(=O)c2cc(NC(=O)Nc3cccc(F)c3)ccc2OC[C@H](C)N(C)C[C@H]1C -7.19% [at 0.5 µM]
COc1ccc([Si](C)(C)[C@H]2[C@H](CCO)O[C@@]3(C(=O)N(C)c4ccccc43)[C@@H]2C)cc1 12.6% [at 8 µM]
CCCC#Cc1ccc2c(c1)O[C@@H](CN(C)Cc1ccncc1)[C@H](C)CN([C@H](C)CO)S2(=O)=O 15.9%
COc1cccc(S(=O)(=O)Nc2ccc3c(c2)[C@H]2C[C@@H](CC(=O)NC4CCCCC4)O[C@@H](CO)[C@H]2O3)c1 -11.1% [at 1.95 µM]
O=C(C[C@H]1C[C@H]2c3cc(NC(=O)Nc4ccc(C(F)(F)F)cc4)ccc3O[C@H]2[C@@H](CO)O1)NC1CCCCC1 -14.7% [at 1.95 µM]
COc1ccc(S(=O)(=O)N(C)C[C@@H]2Oc3ccc(NC(=O)CCCN(C)C)cc3CC(=O)N([C@@H](C)CO)C[C@H]2C)cc1 -7.02% [at 1.95 µM]
CCC(=O)Nc1ccc2c(c1)C(=O)N(C)C[C@@H](OC)[C@@H](C)CN[C@@H](C)CO2 6.81% [at 0.5 µM]
CO[C@H]1CN(C)C(=O)c2cc(NC(=O)Nc3ccc(F)cc3)ccc2OC[C@@H](C)NC[C@@H]1C -7.9% [at 0.5 µM]
CO[C@H]1CN(C)C(=O)c2cc(NC(=O)Nc3ccc(F)cc3)ccc2OC[C@H](C)NC[C@@H]1C -22.1%
CO[C@@H]1CN(C)C(=O)c2cc(NC(=O)Nc3ccc(F)cc3)ccc2OC[C@H](C)NC[C@H]1C -13.4% [at 1.95 µM]
CO[C@@H]1CN(C)C(=O)c2ccc(NC(=O)Nc3ccc4c(c3)OCO4)cc2OC[C@H](C)NC[C@H]1C -8.6% [at 0.5 µM]
C[C@@H]1CN([C@H](C)CO)C(=O)c2cc(NC(=O)Nc3ccc4c(c3)OCO4)ccc2O[C@H]1CN(C)Cc1ccccc1 22.6%
COc1ccc(NC(=O)N[C@H]2C=C[C@@H](CC(=O)NC3CCCCC3)O[C@H]2CO)cc1 -14.6% [at 1.95 µM]
COc1ccc(CN(C)C[C@H]2OCCCC[C@@H](C)Oc3ccc(NC(=O)Nc4ccc(F)cc4)cc3C(=O)N([C@@H](C)CO)C[C@@H]2C)cc1 19.8% [at 8 µM]
COCC#Cc1ccc2c(c1)O[C@H](CN(C)C)[C@@H](C)CN([C@H](C)CO)S2(=O)=O 7.09%
CO[C@H]1CN(C)C(=O)c2cc(NC(=O)c3ccccc3)ccc2OC[C@@H](C)N(C)C[C@@H]1C -8.25% [at 8 µM]
C[C@@H]1CN([C@@H](C)CO)C(=O)c2c(c3ccccc3n2C)-c2ccccc2CO[C@@H]1CN(C)S(=O)(=O)c1cccc(F)c1 6.96% [at 8 µM]
C[C@H](CO)N1C[C@H](C)[C@H](CN(C)C(=O)[C@H](C)c2ccccc2)OCc2ccccc2-c2ccccc2C1=O 12.5% [at 1.95 µM]
C[C@@H]1CN([C@H](C)CO)C(=O)c2cccc(NC(=O)Nc3ccc(C(F)(F)F)cc3)c2O[C@H]1CN(C)C(=O)Nc1ccccc1 25.7% [at 8 µM]
C[C@H](CO)N1C[C@H](C)[C@@H](CN(C)C(=O)Nc2ccccc2)Oc2c(NC(=O)Nc3ccc(C(F)(F)F)cc3)cccc2C1=O 46.6% [at 8 µM]
C[C@@H]1CN([C@@H](C)CO)C(=O)c2cccc(NC(=O)Nc3ccc(C(F)(F)F)cc3)c2O[C@H]1CN(C)C(=O)Nc1cccc2ccccc12 30.6% [at 1.95 µM]
C[C@@H]1CN([C@H](C)CO)C(=O)c2cccc(NC(=O)Nc3ccc(C(F)(F)F)cc3)c2O[C@@H]1CN(C)C(=O)Nc1cccc2ccccc12 40.5% [at 1.95 µM]
C[C@@H]1CN([C@@H](C)CO)C(=O)c2cccc(NC(=O)Nc3ccc(C(F)(F)F)cc3)c2O[C@H]1CN(C)C(=O)Nc1ccccc1 29.3%
C[C@H]1CN([C@@H](C)CO)S(=O)(=O)c2ccc(-c3ccccc3F)cc2O[C@@H]1CN(C)Cc1ccncc1 27%
C[C@H](CO)N1C[C@H](C)[C@@H](CN(C)C(=O)C2CCCCC2)Oc2ncc(-c3ccccc3F)cc2C1=O -11.4% [at 8 µM]
C[C@H]1CN([C@@H](C)CO)C(=O)Cc2cc(NS(C)(=O)=O)ccc2O[C@H]1CN(C)Cc1ccccc1 10.4%
COc1ccccc1C(=O)Nc1ccc2c(c1)OC[C@@H](C)N(CC1CC1)C[C@@H](C)[C@H](OC)CN(C)C2=O 19.1%
CO[C@@H]1CN(C)C(=O)c2ccc(NC(=O)c3nc4ccccc4s3)cc2OC[C@@H](C)N(Cc2ccncc2)C[C@H]1C 30.6%
CCCC#Cc1ccc2c(c1)O[C@H](CN(C)Cc1ccncc1)[C@H](C)CN([C@H](C)CO)S2(=O)=O 6.31%
C[C@@H]1CN([C@H](C)CO)C(=O)c2cccc(NC(=O)Nc3ccc4c(c3)OCO4)c2O[C@H]1CN(C)S(=O)(=O)c1ccc(Cl)cc1 -12.1% [at 8 µM]
CC(C)CC#Cc1ccc2c(c1)O[C@@H](CN(C)Cc1cccnc1)[C@H](C)CN([C@@H](C)CO)S2(=O)=O 42%
COc1ccccc1C#Cc1ccc2c(c1)O[C@H](CN(C)Cc1ccncc1)[C@@H](C)CN([C@@H](C)CO)S2(=O)=O 48.6%
